Test results reported in PubChem BioAssay.
The source made the active and inactive calls.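 The calls were made as follows, unless noted: active = fluorescence slope higher than the sample average by over 3 SD (cut at about -0.22 in these data, passing the limit was not always enough); inactive = the rest.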

What was measured:
[1] = inhibitors of TNFa-induced NFkB p65 translocation, primary screen, imaging, HUVEC, MLSMR starter and 10KST1 sets (AID 438;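 active = inhibition above 20% together with a positive visual image hit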;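 also: compound added about 3h40 before a 20 min TNFalpha stimulation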;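 as to inhibition: signal is the nuclear over cytoplasmic p65 intensity ratio per well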); details: HUVEC TNFa-induced p65 nuclear translocation; cell count: measured here: nuclei count (cytotoxicity indicator), at 2.08 µM; inhibition: at 2 µM, stronger effect = higher value, 0% TNFa-plus-vehicle, 100% no-TNFa wells
[2] = reduction of polyQ htt aggregates in cells – imaging, exon1htt(103Q)mCFP cells, high-content imaging, primary screen (AID 483;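 active = visual image review flags a hit and inhibition of aggregation exceeds 20%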;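 also: compound exposure lasted 3 days before fixation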;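 as to nuclei count: percent of the per-plate median nuclei count of sample wells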); details: exon1htt(103Q)mCFP cell line, aggregate imaging, at 2 µM; inhibition of aggregation: stronger effect = higher value; nuclei count: measured here: cell count, toxicity
[3] = endothelial E-selectin expression blockers – imaging, HUVEC, immunofluorescence, MLSMR starter and 10KST1 sets, primary screen (AID 487;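 active = visually confirmed hit in the image check and inhibition above 20%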;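 as to inhibition: signal is fraction of cell area covered by stained E-selectin grains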;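 as to nuclei count: 100% = median nuclei count of all wells on the same plate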); details: HUVEC TNFalpha-induced E-selectin immunofluorescence imaging, at 2 µM; inhibition: stronger effect = higher value; nuclei count: measured here: cell number, toxicity
[4] = molecular target: Voltage-gated potassium channel subunit beta-2 (Rattus norvegicus) (UniProt P62483); test: inhibitors of rat Kvbeta2 reductase activity – biochemical, NADPH fluorescence, primary screen (AID 622); details: recombinant KvBeta, 4-cyanobenzaldehyde reduction, at 10 µM, stronger effect = higher value;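 also: slope of raw intensity against log time taken from 70 to 1610 s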
Voltage-gated potassium channel subunit beta-2 (Rattus norvegicus), sequence (P62483 whole entry, looked up): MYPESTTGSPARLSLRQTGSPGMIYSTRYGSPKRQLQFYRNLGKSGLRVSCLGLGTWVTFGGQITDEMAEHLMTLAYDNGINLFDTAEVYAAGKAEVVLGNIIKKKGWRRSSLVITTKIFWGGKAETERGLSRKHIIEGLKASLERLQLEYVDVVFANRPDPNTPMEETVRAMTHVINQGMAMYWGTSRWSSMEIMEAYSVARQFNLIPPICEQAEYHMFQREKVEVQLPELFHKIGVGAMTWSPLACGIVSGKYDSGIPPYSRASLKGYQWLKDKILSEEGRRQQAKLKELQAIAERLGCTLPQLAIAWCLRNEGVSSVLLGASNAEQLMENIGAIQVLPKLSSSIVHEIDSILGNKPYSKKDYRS

[5] = molecular target: Voltage-gated potassium channel subunit beta-2 (Rattus norvegicus) (UniProt P62483); test: enhancers of rat Kvbeta2 NADPH turnover – biochemical, NADPH fluorescence, primary screen (AID 623;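 active = NADPH fluorescence slope more negative than the mean of all samples by about 3 SD, 99.7% confidence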;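 also: fluorescence intensity change per second fitted from 20 to 320 s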); details: Recombinant KvBeta, NADPH fluorescence decrease slope, 10 min; at 10 µM; stronger effect = lower value
[6] = molecular target: Alpha-2C adrenergic receptor (Homo sapiens) (UniProt P18825); test: compounds altering alpha2C-coupled GIRK flux – cell-based, HEK293 alpha2C/GIRK1/2, thallium flux, primary screen (AID 624;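 active = fluorescence slope after compound addition differing from the mean of all screened samples at 99.7% confidence, in either direction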;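 also: slope of fluorescence ratio to pre-addition baseline per second over 15 to 24 s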); details: thallium flux BTC fluorescence, at 10 µM, actives lie on both sides
Alpha-2C adrenergic receptor (Homo sapiens), sequence (P18825 whole entry, looked up): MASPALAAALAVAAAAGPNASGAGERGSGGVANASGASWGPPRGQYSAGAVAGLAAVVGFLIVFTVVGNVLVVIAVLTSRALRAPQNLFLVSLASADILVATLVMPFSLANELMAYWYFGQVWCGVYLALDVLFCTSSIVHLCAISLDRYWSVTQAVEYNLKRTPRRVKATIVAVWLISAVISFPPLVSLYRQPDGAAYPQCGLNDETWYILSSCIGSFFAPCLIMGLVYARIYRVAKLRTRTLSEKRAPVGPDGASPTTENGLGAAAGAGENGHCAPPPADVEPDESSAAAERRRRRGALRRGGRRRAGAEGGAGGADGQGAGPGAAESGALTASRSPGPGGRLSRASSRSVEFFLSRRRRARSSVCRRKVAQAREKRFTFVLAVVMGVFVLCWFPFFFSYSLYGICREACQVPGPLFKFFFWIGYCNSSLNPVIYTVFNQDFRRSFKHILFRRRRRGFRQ

[7] = blockers of RIG-like receptor reporter activation – cell-based, Sendai virus stimulus, luciferase, 10K MLSCN set, TLR/RLR signaling modifier project, primary screen (AID 602276;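 active = inhibition at or above 50% at 10 µM; inactive = inhibition below 50%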;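 also: firefly luciferase from ISG56 promoter only with Renilla not read in this screen; 0% = Sendai virus plus DMSO and 100% = medium plus DMSO without virus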); details: HEK293 RL24 IRF3 luciferase reporter, at 10 µM, stronger effect = higher value
[8] = TLR3 IRF3 reporter activation blockers – cell-based, poly I:C stimulus, luciferase, 10K MLSCN set, primary screen (AID 602277;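 active = inhibition of the reporter signal at or above 50%; inactive = inhibition below 50%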); details: HEK293-TLR3 RL24 IRF3 luciferase reporter, at 10 µM, stronger effect = higher value

Row | Structure (SMILES) | cell count [1] | inhibition [1] | inhibition of aggregation [2] | nuclei count [2] | inhibition [3] | nuclei count [3] | fluorescence slope [4] | NADPH fluorescence slope [5] | slope [6] | inhibition [7] | inhibition [8]
1 | CCOc1ccc(OCC)c(NC(=O)CCCN2C(=O)c3cccnc3C2=O)c1 | 408 | 5.3% (inactive) | 15.7% (inactive) | 93.7% | 42.2% (inactive) | 102% | -0.583 (inactive) | -3.8e-05 (inactive) | 0.00505 (inactive) | -17.2% (inactive) | -8.59% (inactive)
2 | Cc1nnc(SCC(=O)Nc2sc3c(c2C#N)CCCC3)[nH]c1=O | 368 | 2.8% (inactive) | -12.9% (inactive) | 114% | -31.8% (inactive) | 108% | -0.441 (inactive) | 1.2e-05 (inactive) | 0.00274 (inactive) | 8.57% (inactive) | 39.4% (inactive)
3 | CN(CC(=O)O)S(=O)(=O)c1cc(Cl)ccc1Cl | 416 | 3.5% (inactive) | -0.4% (inactive) | 111% | -8.7% (inactive) | 101% | -0.437 (inactive) | -5e-05 (inactive) | 0.0044 (inactive) | -11.4% (inactive) | -16.7% (inactive)
4 | COC(=O)c1ccc(NC(=O)CN2CCCC2)cc1 | 612 | -11.4% (inactive) | 13.1% (inactive) | 107% | 51.6% (inactive) | 141% | -0.514 (inactive) | -6.2e-05 (inactive) | 0.00467 (inactive) | 9.14% (inactive) | 7.68% (inactive)
5 | COc1ccc(C(=O)Nc2ccccc2C(=O)NCCN2CCOCC2)cc1 | 462 | -2.2% (inactive) | -3.2% (inactive) | 98.2% | -23.5% (inactive) | 103% | -0.429 (inactive) | -1.1e-05 (inactive) | 0.00486 (inactive) | -23.4% (inactive) | -25.1% (inactive)
6 | C=CCn1c(COc2ccc(Cl)cc2)nnc1SCC(=O)N1CC(=O)Nc2ccccc21 | 315 | 1.9% (inactive) | -0.9% (inactive) | 104% | -6.5% (inactive) | 110% | -0.425 (inactive) | -2.1e-05 (inactive) | 0.00537 (inactive) | 3.41% (inactive) | 4.64% (inactive)
7 | CC1(C)NC(=O)N(CN2C(=O)NC(C)(C)C2=O)C1=O | 579 | -7.9% (inactive) | -22.5% (inactive) | 114% | 28.8% (inactive) | 110% | -0.415 (inactive) | -3.4e-05 (inactive) | 0.00531 (inactive) | 7.1% (inactive) | 9.34% (inactive)
8 | CC(C)C(NC(=O)c1ccc(S(=O)(=O)N2CCOCC2)cc1)c1nc2ccccc2[nH]1 (centres undefined) | 276 | 15.9% (inactive) | -10.8% (inactive) | 114% | 8.4% (inactive) | 98.7% | -0.436 (inactive) | -9.2e-05 (inactive) | 0.00591 (inactive) | 13.3% (inactive) | 26% (inactive)
9 | CCC1(C)Cc2c(C#N)c(N)n(N)c(=S)c2CO1 (centres undefined) | 795 | 1.1% (inactive) | -11.2% (inactive) | 97.6% | -97% (inactive) | 106% | -0.422 (inactive) | -4.6e-05 (inactive) | 0.00514 (inactive) | 9.11% (inactive) | 22.9% (inactive)
